{"source": "PubChem BioAssay (EPA / NIEHS)", "key": {"[1]": {"target": "human Raf-1 Proto-Oncogene, serine/threonine Kinase (RAF1), RAF1 (gene 5894) (UniProt P04049)", "sequence (P04049 whole entry, looked up)": "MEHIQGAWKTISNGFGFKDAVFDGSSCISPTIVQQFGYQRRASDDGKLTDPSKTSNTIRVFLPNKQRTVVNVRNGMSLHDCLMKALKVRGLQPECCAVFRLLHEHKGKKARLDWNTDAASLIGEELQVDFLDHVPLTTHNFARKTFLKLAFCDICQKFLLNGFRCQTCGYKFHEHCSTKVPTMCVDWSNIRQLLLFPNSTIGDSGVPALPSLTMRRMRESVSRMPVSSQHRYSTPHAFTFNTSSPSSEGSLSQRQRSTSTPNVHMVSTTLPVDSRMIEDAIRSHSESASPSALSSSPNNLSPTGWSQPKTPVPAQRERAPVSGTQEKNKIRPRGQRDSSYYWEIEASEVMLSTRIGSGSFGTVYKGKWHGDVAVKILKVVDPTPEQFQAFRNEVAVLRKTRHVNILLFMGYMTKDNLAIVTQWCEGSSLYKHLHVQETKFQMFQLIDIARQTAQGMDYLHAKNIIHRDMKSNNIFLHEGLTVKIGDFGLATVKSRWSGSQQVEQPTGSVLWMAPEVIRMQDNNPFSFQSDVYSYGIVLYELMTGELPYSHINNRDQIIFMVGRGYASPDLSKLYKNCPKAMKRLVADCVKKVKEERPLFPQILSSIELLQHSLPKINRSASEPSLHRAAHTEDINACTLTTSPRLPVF", "assay": "NVS_ENZ_hRAF1: NovaScreen (NVS) Enzymatic Assay for human Raf-1 Proto-Oncogene, serine/threonine Kinase (RAF1) (AID 2283216)", "method_in_brief": "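Single-point screening at 25 uM (duplicate), followed by singleton concentration-response to 50 uM maximum for chemicals exceeding threshold. Enzyme activity from fluorescent substrate-product mobility-shift separation after 1 h, relative to DMSO.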"}, "[2]": {"target": "human Protein Tyrosine Phosphatase Receptor Type F (PTPRF), PTPRF (gene 5792) (UniProt P10586)", "assay": "NVS_ENZ_hPTPRF: NovaScreen (NVS) Enzymatic Assay for human Protein Tyrosine Phosphatase Receptor Type F (PTPRF) (AID 2283213)", "protocol": "(§1) NVS_ENZ_hPTPRF is a biochemical, single-readout assay that uses extracted gene-proteins in a cell-free assay. Measurements were taken 1 hour after chemical dosing in a 384-well plate.NVS_ENZ_hPTPRF is one of one assay component(s) measured or calculated from the NVS_ENZ_hPTPRF assay. It is designed to make measurements of enzyme activity, a form of enzyme reporter, as detected with fluorescence intensity signals by Fluorescence and electrophoretic mobility shift technology.Data from the assay component NVS_ENZ_hPTPRF was analyzed into 1 assay endpoint. This assay endpoint, NVS_ENZ_hPTPRF, was analyzed in the positive analysis fitting direction relative to DMSO as the negative control and baseline of activity. Using a type of enzyme reporter, loss-of-signal activity can be used to understand changes in the enzymatic activity as they relate to the gene PTPRF. Furthermore, this assay endpoint can be referred to as a primary readout, because this assay has produced multiple assay endpoints where this one serves a enzymatic activity function. To generalize the intended target to other relatable targets, this assay endpoint is annotated to the phosphatase intended target family, where the subfamily is receptor tyrosine phosphatase.\n(§2) Binding assays used specific radioligands (tritiated, iodinated) with non-radioactive competitive displacement ligands in agonist or antagonist protocols (as indicated) and various reference compounds and inhibitors to titrate specific binding to receptors and transporters. Most enzyme assays (CYPs, kinases, phosphatases, proteases, HDACs) used recombinant protein and specific substrates (fluorescence mostly, some colorimetric and radioactive) and inhibitors, followed by a biochemical separation of substrate and product. All assays for the biochemical HTS were initially run in duplicate at a single concentration (10 uM for CYP450 assays and 25 uM for all others). Assay-chemical combinations meeting a pre-defined threshold (e.g., 30% inhibition and other criteria defined below) were then run in singleton concentration-response format with maximum concentration of 20 uM for CYPs and 50 uM for all others. Each assay was run with positive and negative controls, and concurrent controls on every plate. The follow-up (secondary) screen tested active chemical-pairs in concentration series, as well as a few additional assays not tested in the primary screen, some selected negative inactives, and several cases re-run in the concentration series for confirmatory purposes."}, "[3]": {"target": "human Protein Tyrosine Phosphatase Non-receptor Type 4 (PTPN4), PTPN4 (gene 5775) (UniProt P29074)", "sequence (P29074 whole entry, looked up)": "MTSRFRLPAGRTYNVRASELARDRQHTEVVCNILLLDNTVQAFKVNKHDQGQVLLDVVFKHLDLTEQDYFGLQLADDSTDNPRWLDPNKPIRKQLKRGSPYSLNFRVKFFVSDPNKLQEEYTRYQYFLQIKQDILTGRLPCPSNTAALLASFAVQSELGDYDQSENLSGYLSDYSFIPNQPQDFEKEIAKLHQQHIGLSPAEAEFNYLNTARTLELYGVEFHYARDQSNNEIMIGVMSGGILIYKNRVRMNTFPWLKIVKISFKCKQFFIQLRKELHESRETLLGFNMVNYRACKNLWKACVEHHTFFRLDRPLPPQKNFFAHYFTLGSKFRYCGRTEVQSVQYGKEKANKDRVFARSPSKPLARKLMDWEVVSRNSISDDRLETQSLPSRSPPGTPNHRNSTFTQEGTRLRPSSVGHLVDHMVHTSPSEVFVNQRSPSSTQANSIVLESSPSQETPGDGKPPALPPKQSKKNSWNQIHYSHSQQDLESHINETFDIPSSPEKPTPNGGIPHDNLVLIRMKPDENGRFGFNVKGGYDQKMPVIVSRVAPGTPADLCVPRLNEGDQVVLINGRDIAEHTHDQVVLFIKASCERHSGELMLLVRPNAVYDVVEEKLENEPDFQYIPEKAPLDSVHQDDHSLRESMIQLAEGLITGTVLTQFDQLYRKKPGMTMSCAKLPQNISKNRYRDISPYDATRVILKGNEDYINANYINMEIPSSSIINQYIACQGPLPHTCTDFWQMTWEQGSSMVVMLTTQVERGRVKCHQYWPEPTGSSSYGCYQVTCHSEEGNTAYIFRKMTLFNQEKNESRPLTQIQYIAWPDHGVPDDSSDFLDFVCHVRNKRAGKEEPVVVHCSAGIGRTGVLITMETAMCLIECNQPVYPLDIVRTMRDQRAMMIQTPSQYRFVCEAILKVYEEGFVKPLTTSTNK", "assay": "NVS_ENZ_hPTPN4: NovaScreen (NVS) Enzymatic Assay for human Protein Tyrosine Phosphatase Non-receptor Type 4 (PTPN4) (AID 2283208)", "method_in_brief": "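Screened in duplicate at 25 uM, with hits then titrated to a top concentration of 50 uM. Recombinant Sf9-derived PTPN4 turnover was read by fluorescence with electrophoretic separation, 1.33 h after compound addition. DMSO served as baseline.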"}, "[4]": {"target": "human Protein Tyrosine Phosphatase Non-receptor Type 2 (PTPN2), PTPN2 (gene 5771) (UniProt P17706)", "sequence (P17706 whole entry, looked up)": "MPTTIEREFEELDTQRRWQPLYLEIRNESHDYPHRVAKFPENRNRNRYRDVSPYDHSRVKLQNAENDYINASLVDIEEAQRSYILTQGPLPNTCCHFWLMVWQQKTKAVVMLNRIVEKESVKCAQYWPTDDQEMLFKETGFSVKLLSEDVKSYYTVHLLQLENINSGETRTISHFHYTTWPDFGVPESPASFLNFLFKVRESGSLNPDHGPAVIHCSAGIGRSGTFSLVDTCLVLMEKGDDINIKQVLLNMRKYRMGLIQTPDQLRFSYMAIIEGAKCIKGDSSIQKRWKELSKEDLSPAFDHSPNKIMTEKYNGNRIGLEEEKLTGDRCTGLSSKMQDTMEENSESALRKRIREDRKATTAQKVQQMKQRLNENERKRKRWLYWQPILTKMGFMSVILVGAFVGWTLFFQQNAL", "assay": "NVS_ENZ_hPTPN2: NovaScreen (NVS) Enzymatic Assay for human Protein Tyrosine Phosphatase Non-receptor Type 2 (PTPN2) (AID 2283207)", "method_in_brief": "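Activity measured as fluorescence after mobility-shift separation of substrate and product, 1 h after compound. Duplicate single-point 25 uM primary testing, concentration series for actives; inhibition scored as signal loss relative to DMSO baseline.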"}, "[5]": {"target": "human Protein Tyrosine Phosphatase Non-receptor Type 9 (PTPN9), PTPN9 (gene 5780) (UniProt P43378)", "sequence (P43378 whole entry, looked up)": "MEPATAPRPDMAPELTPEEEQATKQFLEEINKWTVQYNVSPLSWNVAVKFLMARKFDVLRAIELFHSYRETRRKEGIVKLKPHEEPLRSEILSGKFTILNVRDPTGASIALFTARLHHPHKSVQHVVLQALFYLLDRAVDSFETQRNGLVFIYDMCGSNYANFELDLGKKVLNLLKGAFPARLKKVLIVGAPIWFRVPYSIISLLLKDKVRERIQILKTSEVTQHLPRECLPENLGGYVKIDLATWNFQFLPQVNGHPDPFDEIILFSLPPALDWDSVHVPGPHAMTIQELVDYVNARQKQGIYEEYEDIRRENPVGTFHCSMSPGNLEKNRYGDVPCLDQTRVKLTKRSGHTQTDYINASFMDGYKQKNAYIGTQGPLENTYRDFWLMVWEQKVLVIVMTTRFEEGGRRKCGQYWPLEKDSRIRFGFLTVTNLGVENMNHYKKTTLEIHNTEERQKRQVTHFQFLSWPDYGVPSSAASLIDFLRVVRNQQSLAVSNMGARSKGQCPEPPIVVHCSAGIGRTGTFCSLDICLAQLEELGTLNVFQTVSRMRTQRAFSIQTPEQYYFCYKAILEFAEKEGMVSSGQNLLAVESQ", "assay": "NVS_ENZ_hPTPN9: NovaScreen (NVS) Enzymatic Assay for human Protein Tyrosine Phosphatase Non-receptor Type 9 (PTPN9) (AID 2283209)", "method_in_brief": "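Sf9-expressed enzyme in a cell-free assay, fluorescence read 1.33 h after dosing with mobility-shift separation of substrate and product. Tested at 25 uM in duplicate, then up to 50 uM; signal loss versus DMSO.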"}, "[6]": {"target": "human Protein Tyrosine Phosphatase Non-receptor Type 6 (PTPN6), PTPN6 (gene 5777) (UniProt P29350)", "sequence (P29350 whole entry, looked up)": "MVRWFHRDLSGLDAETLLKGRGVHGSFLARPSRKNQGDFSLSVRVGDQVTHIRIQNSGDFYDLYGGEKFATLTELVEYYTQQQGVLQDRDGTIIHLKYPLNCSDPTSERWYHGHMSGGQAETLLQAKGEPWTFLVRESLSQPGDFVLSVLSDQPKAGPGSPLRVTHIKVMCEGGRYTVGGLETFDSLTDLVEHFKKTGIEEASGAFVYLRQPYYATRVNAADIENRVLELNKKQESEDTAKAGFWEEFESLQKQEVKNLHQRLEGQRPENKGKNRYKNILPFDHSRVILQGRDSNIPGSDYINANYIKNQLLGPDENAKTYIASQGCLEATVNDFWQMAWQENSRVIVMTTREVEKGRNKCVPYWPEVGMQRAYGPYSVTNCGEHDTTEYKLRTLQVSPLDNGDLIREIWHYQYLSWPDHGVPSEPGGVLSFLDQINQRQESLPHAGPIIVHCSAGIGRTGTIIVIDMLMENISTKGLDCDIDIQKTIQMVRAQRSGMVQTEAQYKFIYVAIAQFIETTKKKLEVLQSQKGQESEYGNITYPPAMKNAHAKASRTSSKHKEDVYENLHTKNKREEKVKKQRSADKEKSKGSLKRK", "assay": "NVS_ENZ_hPTPN6: NovaScreen (NVS) Enzymatic Assay for human Protein Tyrosine Phosphatase Non-receptor Type 6 (PTPN6) (AID 2283210)", "method_in_brief": "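Recombinant human PTPN6 from SF9 cells, enzyme activity followed by fluorescence after mobility-shift separation of substrate and product at 1.33 h. Chemicals first tested at a single 25 uM in duplicate, then confirmed across concentration series; loss of signal relative to DMSO.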"}, "[7]": {"target": "human Protein Tyrosine Phosphatase Receptor Type C (PTPRC), PTPRC (gene 5788) (UniProt P08575)", "assay": "NVS_ENZ_hPTPRC: NovaScreen (NVS) Enzymatic Assay for human Protein Tyrosine Phosphatase Receptor Type C (PTPRC) (AID 2283212)", "protocol": "NVS_ENZ_hPTPRC is a biochemical, single-readout assay that uses extracted gene-proteins from yeast cells in a cell-free assay. Measurements were taken 1 hour after chemical dosing in a 96-well plate.NVS_ENZ_hPTPRC is one of one assay component(s) measured or calculated from the NVS_ENZ_hPTPRC assay. It is designed to make measurements of enzyme activity, a form of enzyme reporter, as detected with absorbance signals by Colorimetric technology.Data from the assay component NVS_ENZ_hPTPRC was analyzed into 1 assay endpoint. This assay endpoint, NVS_ENZ_hPTPRC, was analyzed in the positive analysis fitting direction relative to DMSO as the negative control and baseline of activity. […] Furthermore, this assay endpoint can be referred to as a primary readout, because this assay has produced multiple assay endpoints where this one serves a enzymatic activity function. […]\nBinding assays used specific radioligands (tritiated, iodinated) with non-radioactive competitive displacement ligands in agonist or antagonist protocols (as indicated) and various reference compounds and inhibitors to titrate specific binding to receptors and transporters. Most enzyme assays (CYPs, kinases, phosphatases, proteases, HDACs) used recombinant protein and specific substrates (fluorescence mostly, some colorimetric and radioactive) and inhibitors, followed by a biochemical separation of substrate and product. […]"}, "[8]": {"target": "human Rho Associated Coiled-coil Containing Protein Kinase 1 (ROCK1), ROCK1 (gene 6093) (UniProt Q13464)", "assay": "NVS_ENZ_hROCK1: NovaScreen (NVS) Enzymatic Assay for human Rho Associated Coiled-coil Containing Protein Kinase 1 (ROCK1) (AID 2283214)", "protocol": "as §1, with “NVS_ENZ_hROCK1” for “NVS_ENZ_hPTPRF”, “plate.NVS_ENZ_hROCK1” for “plate.NVS_ENZ_hPTPRF”, “NVS_ENZ_hROCK1,” for “NVS_ENZ_hPTPRF,”, “ROCK1.” for “PTPRF.”, “kinase” for “phosphatase”, “serine/threonine kinase. […]” for “receptor tyrosine phosphatase.”"}, "[9]": {"target": "human Protein Tyrosine Phosphatase Receptor Type M (PTPRM), PTPRM (gene 5797) (UniProt P28827)", "sequence (P28827 whole entry, looked up)": "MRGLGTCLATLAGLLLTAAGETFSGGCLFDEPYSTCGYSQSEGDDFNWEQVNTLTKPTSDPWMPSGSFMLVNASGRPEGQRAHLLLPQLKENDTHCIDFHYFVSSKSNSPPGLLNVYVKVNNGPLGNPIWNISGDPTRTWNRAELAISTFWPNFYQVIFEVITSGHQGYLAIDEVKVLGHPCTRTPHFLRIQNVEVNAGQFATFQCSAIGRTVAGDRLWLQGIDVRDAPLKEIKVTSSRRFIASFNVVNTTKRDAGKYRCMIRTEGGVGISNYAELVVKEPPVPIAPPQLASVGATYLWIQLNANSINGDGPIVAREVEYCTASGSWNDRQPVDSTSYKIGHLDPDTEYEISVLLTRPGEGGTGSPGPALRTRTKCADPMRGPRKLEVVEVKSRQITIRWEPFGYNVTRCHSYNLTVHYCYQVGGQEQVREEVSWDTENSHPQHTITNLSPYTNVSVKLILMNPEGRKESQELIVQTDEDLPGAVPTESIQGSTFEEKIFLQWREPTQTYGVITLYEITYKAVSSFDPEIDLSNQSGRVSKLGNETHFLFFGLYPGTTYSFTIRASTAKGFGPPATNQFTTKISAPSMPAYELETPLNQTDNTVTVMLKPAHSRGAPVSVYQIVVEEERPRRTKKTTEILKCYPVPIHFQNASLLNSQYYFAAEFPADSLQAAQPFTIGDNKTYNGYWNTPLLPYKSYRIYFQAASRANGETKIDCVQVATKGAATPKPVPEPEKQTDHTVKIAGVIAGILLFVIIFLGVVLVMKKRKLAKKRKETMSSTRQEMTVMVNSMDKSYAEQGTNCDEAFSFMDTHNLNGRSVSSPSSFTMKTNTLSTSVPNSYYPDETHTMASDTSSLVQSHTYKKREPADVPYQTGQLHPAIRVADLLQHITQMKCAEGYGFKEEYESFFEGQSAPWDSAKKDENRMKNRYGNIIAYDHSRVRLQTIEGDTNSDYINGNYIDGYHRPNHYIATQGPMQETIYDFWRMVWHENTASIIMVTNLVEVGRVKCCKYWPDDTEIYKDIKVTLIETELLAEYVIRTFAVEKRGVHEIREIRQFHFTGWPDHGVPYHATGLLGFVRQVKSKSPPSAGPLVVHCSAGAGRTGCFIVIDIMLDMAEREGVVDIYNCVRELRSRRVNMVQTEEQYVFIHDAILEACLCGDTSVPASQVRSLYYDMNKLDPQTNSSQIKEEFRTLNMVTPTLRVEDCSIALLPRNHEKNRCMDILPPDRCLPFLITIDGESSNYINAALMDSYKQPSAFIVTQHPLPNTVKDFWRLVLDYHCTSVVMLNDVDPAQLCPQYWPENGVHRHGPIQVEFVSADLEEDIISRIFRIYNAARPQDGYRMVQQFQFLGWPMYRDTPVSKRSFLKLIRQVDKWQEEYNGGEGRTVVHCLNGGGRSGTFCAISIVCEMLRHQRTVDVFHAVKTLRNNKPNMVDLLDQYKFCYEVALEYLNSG", "assay": "NVS_ENZ_hPTPRM: NovaScreen (NVS) Enzymatic Assay for human Protein Tyrosine Phosphatase Receptor Type M (PTPRM) (AID 2283215)", "protocol": "as §1, with “NVS_ENZ_hPTPRM” for “NVS_ENZ_hPTPRF”, “1.33 hours” for “1 hour”, “plate.NVS_ENZ_hPTPRM” for “plate.NVS_ENZ_hPTPRF”, “NVS_ENZ_hPTPRM,” for “NVS_ENZ_hPTPRF,”, “PTPRM.” for “PTPRF.”\nas §2, with “Assay-chemical combinations meeting a pre-defined threshold (e.g., 30% inhibition and other criteria defined below) were then run in singleton concentration-response format with maximum concentration of 20 uM for CYPs and 50 uM for all others.” left out"}, "[10]": {"target": "human Protein Tyrosine Phosphatase Receptor Type B (PTPRB), PTPRB (gene 5787) (UniProt P23467)", "assay": "NVS_ENZ_hPTPRB: NovaScreen (NVS) Enzymatic Assay for human Protein Tyrosine Phosphatase Receptor Type B (PTPRB) (AID 2283211)", "protocol": "as §1, with “NVS_ENZ_hPTPRB” for “NVS_ENZ_hPTPRF”, “plate.NVS_ENZ_hPTPRB” for “plate.NVS_ENZ_hPTPRF”, “NVS_ENZ_hPTPRB,” for “NVS_ENZ_hPTPRF,”, “PTPRB.” for “PTPRF.”, “phosphatase. […]” for “phosphatase.”"}}, "note": "Results filed as inconclusive are left out. Activity calls are given as the source filed them. The calls were made as follows: active = hit-call score of the fitted dose curve at least 0.9, where 1 is the maximum; inconclusive = response in the unintended direction; inactive = score below 0.9."}
{"smiles": "Oc1ccc(C(c2ccc(O)cc2)(C(F)(F)F)C(F)(F)F)cc1", "values": [{"measurement": "outcome", "setting": "[1]", "result": "inactive"}]}
{"smiles": "Oc1ccc(Cl)cc1Cl", "values": [{"measurement": "outcome", "setting": "[2]", "result": "inactive"}]}
{"smiles": "C=CC(N)=O", "values": [{"measurement": "outcome", "setting": "[2]", "result": "inactive"}]}
{"smiles": "CN(C)c1nc(=O)n(C2CCCCC2)c(=O)n1C", "values": [{"measurement": "outcome", "setting": "[3]", "result": "inactive"}]}
{"smiles": "Cc1cc(O)ccc1Cl", "values": [{"measurement": "outcome", "setting": "[4]", "result": "inactive"}, {"measurement": "outcome", "setting": "[5]", "result": "inactive"}, {"measurement": "outcome", "setting": "[6]", "result": "inactive"}]}
{"smiles": "CC1=C2C[C@H]3[C@@H](CC=C4C[C@@H](O)CC[C@@]43C)[C@@H]2CC[C@]12O[C@@H]1C[C@H](C)CN[C@H]1[C@H]2C", "values": [{"measurement": "AC50", "setting": "[3]", "result": "16 µM (active)"}, {"measurement": "outcome", "setting": "[5]", "result": "inactive"}]}
{"smiles": "O=C(O)C(F)(F)C(F)(F)C(F)(F)C(F)(F)C(F)(F)C(F)(F)C(F)(F)C(F)(F)C(F)(F)F", "values": [{"measurement": "AC50", "setting": "[7]", "result": "15.8 µM (active)"}]}
{"smiles": "CCOCCOC(C)=O", "values": [{"measurement": "outcome", "setting": "[6]", "result": "inactive"}]}
{"smiles": "C1CC2OC2CC1C1CO1", "note": "(centres undefined)", "values": [{"measurement": "outcome", "setting": "[5]", "result": "inactive"}, {"measurement": "outcome", "setting": "[6]", "result": "inactive"}]}
{"smiles": "CC#Cc1cc(C)nc(Nc2ccccc2)n1", "values": [{"measurement": "outcome", "setting": "[8]", "result": "inactive"}]}
{"smiles": "CC(C)C(=O)OCC(C)(C)C(OC(=O)C(C)C)C(C)C", "note": "(centres undefined)", "values": [{"measurement": "outcome", "setting": "[4]", "result": "inactive"}, {"measurement": "outcome", "setting": "[3]", "result": "inactive"}, {"measurement": "outcome", "setting": "[9]", "result": "inactive"}, {"measurement": "outcome", "setting": "[1]", "result": "inactive"}]}
{"smiles": "CCC(C)c1cc([N+](=O)[O-])cc([N+](=O)[O-])c1O", "note": "(centres undefined)", "values": [{"measurement": "AC50", "setting": "[7]", "result": "25 µM (active)"}]}
{"smiles": "Nn1cnnc1", "values": [{"measurement": "outcome", "setting": "[6]", "result": "inactive"}]}
{"smiles": "Cc1cc2c3c(c1)C(c1ccccc1)=N[C@@H](NC(=O)c1ccncc1)C(=O)N3CC2", "values": [{"measurement": "outcome", "setting": "[9]", "result": "inactive"}]}
{"smiles": "O=C(O)C(F)(F)C(F)(F)C(F)(F)C(F)(F)C(F)(F)C(F)(F)C(F)(F)C(F)(F)F", "values": [{"measurement": "AC50", "setting": "[5]", "result": "25 µM (active)"}, {"measurement": "outcome", "setting": "[10]", "result": "inactive"}, {"measurement": "outcome", "setting": "[2]", "result": "inactive"}, {"measurement": "outcome", "setting": "[9]", "result": "inactive"}, {"measurement": "outcome", "setting": "[1]", "result": "inactive"}]}
{"smiles": "O=C(O)C(F)(F)C(F)(F)C(F)(F)C(F)(F)C(F)(F)F", "values": [{"measurement": "outcome", "setting": "[4]", "result": "inactive"}, {"measurement": "outcome", "setting": "[3]", "result": "inactive"}, {"measurement": "outcome", "setting": "[5]", "result": "inactive"}, {"measurement": "outcome", "setting": "[10]", "result": "inactive"}, {"measurement": "outcome", "setting": "[1]", "result": "inactive"}]}
{"smiles": "O=S(=O)(O)C(F)(F)C(F)(F)C(F)(F)C(F)(F)C(F)(F)C(F)(F)F", "values": [{"measurement": "outcome", "setting": "[2]", "result": "inactive"}, {"measurement": "outcome", "setting": "[9]", "result": "inactive"}]}
{"smiles": "Cc1cccc([N+](=O)[O-])c1", "values": [{"measurement": "outcome", "setting": "[1]", "result": "inactive"}]}
